The results in this text go back to PubChem BioAssay AID463173 (ICCB-Longwood Screening Facility, Harvard Medical School, 2010).

The whole screen tested about 52,000 compounds, of which about 1,700 (3.3%) were called active. Many of the other results were omitted from the sample, so actives are more common in it than they were. Unmarked numbers belong to inactive results. Cut-off read from the data, not from the text of the source: active = survival mostly below about 52% (no sharp cut-off); inactive = mostly above about 56%.

For the assay, the system named is Wild type. Kind of assay: S. aureus survival, RN4220 and DeltatarO strains – OD600, teichoic acid synthesis inhibitors, primary screen (AID 463173). The note with it: S. aureus RN4220 wild type/DeltatarO growth, OD600, 18 h, hits give low values, screened at 18.75 µg/mL (by protocol).
Consider `CCCN1C(=O)c2ccccc2CC1(C)C(=O)NC1CCCCC1` (stereo unspecified), for which the survival is 85%.

As to `COc1ccccc1NC(=O)CSc1ncc2c(n1)-c1cc(Cl)ccc1N(Cc1ccccc1)S2(=O)=O`, the survival is 77%. The same measure for `Cc1ccc(C(NC(=O)Cc2cccs2)C(=O)Nc2ccc(C(C)C)cc2)cc1` (stereo unspecified): 82%; for `Cc1ccc(-c2nc3cccc(C)n3c2Nc2ccc3c(c2)OCO3)o1`: 22%; for `CC(C)(C)C1CCc2c(sc(NC(=O)CCC(=O)O)c2C(=O)Nc2ccccc2C(F)(F)F)C1` (stereo unspecified): 1% (active). With `CN1CCN(CC(=O)Nc2ccc(C(=O)NCC3CCCO3)cc2)CC1` (stereo unspecified), the survival is 108%. For the compound `Cc1cc(C)cc(NC(=O)COc2cccc3c(=O)n(C)ccc23)c1`, the survival was 72%. Consider `CCCCN(CCCC)c1nc(-c2ccccc2)nc2ccccc12`, for which the survival is -3% (active).

Take `CC(C)c1ccc(C2c3c(-c4ccccc4O)n[nH]c3C(=O)N2CCc2ccccc2)cc1` (stereo unspecified): the survival is 64%.

Consider `Fc1ccc(C(NCCc2ccccc2)c2nnc(-c3ccccc3Cl)o2)cc1` (stereo unspecified), for which the survival is 94%. The same measure for `COc1ccc(CNS(=O)(=O)c2ccc(C(=O)N(C)C)s2)cc1`: 87%. As to `CCc1ccc(CNC(=O)CCCn2ccc3cc(S(=O)(=O)N4CCCC4)ccc32)cc1`, the survival is 63%. Consider `CCCC(=O)Nc1nnc(SCc2cc(=O)c3cc(C)ccc3[nH]2)s1`, for which the survival was 70%. The same measure for `COc1cccc(C(=O)N(Cc2nc(-c3ccc(Cl)cc3)no2)C(C)C)c1OC`: 46%. The same measure for `CCOc1ccc(NS(=O)(=O)c2ccc3[nH]cc(C(=O)NC4CCCC4)c(=O)c3c2)cc1`: 55%.

Consider `Cc1ccc(-n2c(=O)c3c(C)c(C)sc3n(Cc3ccc(F)cc3Cl)c2=O)cc1C`, for which the survival was 60%. Turning to `COc1ccc(Cn2ccc3nc(C)c(C(=O)Nc4ccc(F)cc4)cc3c2=O)cc1`, the survival was -3% (active).

For the compound `CCOC(=O)c1cccc(NC(=O)CCn2nc(C)c3c(C)n(-c4ccccc4)nc3c2=O)c1`, the survival was 73%.

`Cc1cccc(CN2CCC(CNC(=O)c3c(C)oc4ncnc(N5CCCCC5)c34)CC2)c1`: the survival is 98%. `CCC(C)Cn1c(/C=C/c2ccccc2)nc2ccccc21` (stereo unspecified): the survival was 1% (active). The same measure for `Cc1ccc(CCNC(=O)c2cc3c(=O)oc4ccccc4c3s2)cc1`: 73%. The same measure for `COc1ccc(CNC(=O)c2cccc(N3CCCS3(=O)=O)c2)cc1OC`: 63%; for `COc1cc(OC)cc(-c2nc(-c3ccc4c(c3)[nH]c(=O)n4C)no2)c1`: 73%; for `Cc1cccc(NC(=O)CSc2nc3ccccc3nc2N2CCC(C)CC2)c1`: -9% (active). In the case of `COc1ccc(NC(=O)CN2C(=O)CCc3cc(S(=O)(=O)N4CCOCC4)ccc32)c(OC)c1`, the survival was 66%. For `Cc1ccc(-c2nnn(CC(=O)N(Cc3ccccc3)C(C(=O)NC3CCCC3)c3ccco3)n2)cc1` (stereo unspecified), the survival was 99%. The same measure for `Cc1ccc(NCc2cc3cc4c(cc3n(CC(=O)Nc3ccc(C)cc3)c2=O)OCCO4)cc1`: 0% (active). Consider `Cc1ccc(CNC(=O)C2(c3cccs3)CCOCC2)cc1`, for which the survival was 69%. The same measure for `CCc1ccc(-n2c(Cc3ccccc3)nnc2SCc2nc(-c3cccs3)no2)cc1`: 99%; for `COc1ccc(-c2nc(CCNC(=O)c3cccs3)cs2)cc1OC`: 159%. With `CCOC(=O)c1cc(-c2ccccc2)n(-c2cccc(C(=O)Nc3cc(OC)cc(OC)c3)c2)c1C`, the survival is 88%. The same measure for `COc1ccc(NC(=O)c2oc3ccc(S(=O)(=O)N4CCOCC4)cc3c2C)c(OC)c1`: 152%; for `COCCCNc1nc2c(c(=O)n(Cc3ccc(F)cc3)c(=O)n2C)n1C`: 130%.

`CCOC(=O)C1CCCN(C(=O)c2[nH]c3ccccc3c2Sc2ccc(Cl)cc2)C1` (stereo unspecified): the survival is 75%. For `O=C(CSc1nc2c([nH]c3ccccc32)c(=O)n1-c1ccccc1)N1CCCCCC1`, the survival was 78%. The same measure for `COc1cc(NS(=O)(=O)c2cc3c(cc2C)n(C)c(=O)c(=O)n3C)cc(OC)c1`: 54%; for `O=C(Cn1c(=O)nc(-c2ccccc2)c2ccccc21)NCc1ccc(F)cc1`: 68%. Take `CCOc1ccccc1CNC(=O)Cn1ncn2nc(-c3cccs3)cc2c1=O`: the survival is 93%.

With `Cc1ccc(Cn2c(C(C)NC(=O)c3ccccc3)nc3ccccc32)cc1` (stereo unspecified), the survival was 91%. For the compound `COc1nc(C)c(/C=C/C(=O)N(C(=O)NC2CCCCC2)C2CCCCC2)c(OC)n1`, the survival was 101%.

Turning to `Cc1oc(-c2ccc(C(=O)NCCc3ccc(Cl)cc3)cc2)nc1CSc1ccccc1`, the survival is 59%. With `O=C(CSc1nc2nccnc2c(=O)n1CCc1c[nH]c2ccccc12)Nc1ccc(F)cc1`, the survival was 42%. As to `COc1ccc(N2CC(NC(=O)c3ccc(OC(C)C)cc3)CC2=O)cc1` (stereo unspecified), the survival was -2% (active).

Take `CCCCC1CCC(CCCC(C)CCC(=O)O)CC1` (stereo unspecified): the survival is -5% (active). In the case of `COc1ccc(Nc2cc(C(=O)NCc3ccccc3)c3ccccc3n2)cc1`, the survival is 112%. With `CCOC(=O)c1c(C)[nH]c(C)c1S(=O)(=O)NCC(=O)Nc1cc(Cl)ccc1OC`, the survival was -6% (active). Take `COC(=O)c1sccc1S(=O)(=O)N(CC(=O)Nc1ccc(C)c(F)c1)c1ccc(C)c(C)c1`: the survival is -1% (active). The same measure for `Cc1ccc(OCCn2cc(C(=O)C3CCCCC3)c3ccccc32)cc1`: 1% (active); for `CCN(Cc1ccccc1)S(=O)(=O)c1ccc(F)c(C(=O)Nc2cc(C)ccc2OC)c1`: 120%; for `CCCN1C2CCCC1CC(NC(=O)c1ccc(F)cc1)C2` (stereo unspecified): 108%. Turning to `COCCCNC(=O)CCCCn1c(=O)c2ccccc2n(CC(=O)Nc2ccc(C)cc2C)c1=O`, the survival was 82%. In the case of `COc1ccc(OCCn2c(C3CC(=O)N(c4ccc(F)cc4)C3)nc3ccccc32)cc1` (stereo unspecified), the survival is 84%. The same measure for `COC(=O)CNC(=O)N1CCN(S(=O)(=O)c2ccc3c(ccn3C)c2)CC1`: 79%; for `Fc1cccc(NCc2cccn2-c2nnc(N3CCOCC3)s2)c1`: 77%; for `COc1ccc(CCNc2nc(-c3ccccc3OC)cc(C(F)(F)F)n2)cc1OC`: -8% (active). The same measure for `Cc1cccc(-c2noc(-c3cccnc3NCc3ccccc3Cl)n2)c1`: 79%; for `CCOc1ccccc1NC(=O)Cn1c(=O)n(-c2ccccc2)c(=O)c2c1c1cc(C)ccc1n2C`: 84%. The same measure for `CC(=O)c1nn(-c2ccc(OC(F)(F)F)cc2)nc1Nc1ccc(C)cc1`: 96%; for `O=C(NCc1ccc(Cl)cc1)c1cc2c(s1)-c1ccccc1SC2`: 62%; for `COc1nnc(-c2ccc(N3CCCCC3)c(NC(=O)c3ccc(Cl)cc3)c2)c2ccccc12`: 96%.

In the case of `CCN1/C(=C\C=C2C(=O)OC(C)(C)OC2=O)Sc2ccccc21`, the survival is 94%. As to `Cc1cccc(-c2nc(SCC(=O)Nc3cccc(C(F)(F)F)c3)n3[nH]c(=O)cc3n2)c1`, the survival was -3% (active). The same measure for `Fc1ccc(NCc2nnc3n2CCCCC3)cc1Cl`: 66%. Turning to `CC1CCCN(c2nc(-c3ccccc3O)nc3ccccc23)C1` (stereo unspecified), the survival was -3% (active). The same measure for `Cn1cc(-c2cc3n(n2)CCC(=O)N3CCCC(=O)Nc2ccccc2F)c2ccccc21`: 159%. The same measure for `COc1ccc2c(Sc3ccc(Cl)cc3)c(C(=O)NCCCN3CCCCC3)[nH]c2c1`: -1% (active); for `CCOC(=O)CNC(=O)CC(c1cc(OC)c(OC)c(OC)c1)N1Cc2ccccc2C1=O` (stereo unspecified): 60%. `O=C(c1cnc2c(c1)COc1ccc(Cl)cc1-2)c1ccccc1O`: the survival was 131%. With `O=C(Nc1cc(-c2nc3ccccc3o2)ccc1Cl)c1sc2c([N+](=O)[O-])cccc2c1Cl`, the survival is 96%. The same measure for `CCN(C(=O)CSc1nc2ccccc2n1CC(=O)Nc1cccc(C#N)c1)c1ccccc1`: 124%. The same measure for `Cc1cc2nc(N(Cc3cccnc3)C(=O)c3ccc(Cl)s3)sc2cc1C`: 0% (active); for `CCN(CC)C(=O)Cn1c(=O)cc(C)c2c(C)nn(-c3cccc(Cl)c3C)c21`: 85%; for `Cc1oc(-c2ccccc2F)nc1CSCC(=O)N1CCN(c2ccccc2)CC1`: 62%. In the case of `CCN(C(=O)/C=C/c1cc(OC)c(OC)c(OC)c1)C1CCCCC1`, the survival is 107%. Take `COc1ccc(N2CCN(c3ncccc3-c3nc(-c4ccccc4C)no3)CC2)cc1`: the survival was 87%. The same measure for `Cc1ccc(CCNC(=O)c2sc3ncccc3c2-n2c(C)ccc2C)cc1`: 75%. The same measure for `CCOC(=O)CNc1cccc(Cl)c1`: 112%; for `CC(C)CCOc1ccc(C(=O)Nc2sc3c(c2C#N)CCCCC3)cc1`: 135%; for `COc1cccc(-c2cn3ncsc3n2)c1`: 80%. For `Cn1nnc2c(NCc3ccc(Cl)cc3)ncnc21`, the survival is 88%. As for `CC(C(=O)N(C(C)C)C(C)C)N1CCN(C)CC1` (stereo unspecified), the survival is 93%. The same measure for `OCCCn1c(-c2ccc(F)cc2)csc1=Nc1ccc(F)cc1`: 9% (active); for `CCc1nn2c(=O)cc(COC(=O)c3ccc(NC(=O)C4CCCCC4)cc3)nc2s1`: 68%; for `C#CC(C)(CC)NC(=O)Cn1nnc(-c2ccc(OCc3ccccc3Cl)cc2)n1` (stereo unspecified): 74%. On to `NCc1ccc2[nH]c(=O)[nH]c2c1`, for which the survival is 104%.

On to `COc1ccc(CC(=O)Nc2sc3c(c2C(=O)Nc2cccc(C)c2)CCCCC3)cc1`, for which the survival was 63%. The same measure for `CC1=C(C(=O)Nc2cccc(C(F)(F)F)c2)C2(CCCCC2)OC1=O`: 88%; for `O=C(Nc1ccc(F)cc1)Nc1ccc2snnc2c1`: 45%; for `Cc1nc2nc(NCc3ccc(Cl)cc3)[nH]n2c(=O)c1Cc1ccccc1`: 61%.

Take `O=C(c1cn(CCOc2ccccc2F)c2ccccc12)C1CCCCC1`: the survival was 3% (active). The same measure for `COc1ccccc1CNC(=O)c1oc2ccc3c(c2c1C)C(=O)CC(C)(C)O3`: 59%; for `Cc1cccc(NC(=O)CSc2nccn2Cc2ccc(F)cc2)c1C`: 71%. In the case of `COc1ccccc1C(=O)Nc1cccc(C(=O)OCc2cc(=O)n3ccsc3n2)c1`, the survival is -6% (active). In the case of `CCN(c1ccccc1)S(=O)(=O)c1ccc(NC(=O)c2nc(SC)ncc2Cl)cc1`, the survival was 88%. With `O=C(NCCCN1CCCCC1)c1ccc2c(c1)sc1nc(-c3ccc(F)cc3)cn12`, the survival was 43%. The same measure for `CCC(C)NC(=O)Cn1c(=O)n(CC2CCC(C(=O)NC)CC2)c(=O)c2sccc21` (stereo unspecified): 70%.
